RGS4 inhibitor: blocks human RGS4-accelerated GTP hydrolysis; P49798; Transcreener GDP fluorescence polarization, RGS4-accelerated GTP hydrolysis; Potency, µM (series often up to 114 µM), for inactives: top-dose activity change, negative = inhibition, usual class: inhibitors; 390,000 tested, 0.039% active; active means well fitted inhibition curve with a large enough effect; inconclusive means small, poorly fitted or top-dose-only effect; inactive means no such curve, though single readings can be large or run the other way; further: potency means the concentration at half of the fitted maximal effect; on the % scale 0 is the no-effect control and ±100 the full control effect; nearly all actives have a fitted effect of over 75% in size
Target sequence (P49798 whole entry, looked up): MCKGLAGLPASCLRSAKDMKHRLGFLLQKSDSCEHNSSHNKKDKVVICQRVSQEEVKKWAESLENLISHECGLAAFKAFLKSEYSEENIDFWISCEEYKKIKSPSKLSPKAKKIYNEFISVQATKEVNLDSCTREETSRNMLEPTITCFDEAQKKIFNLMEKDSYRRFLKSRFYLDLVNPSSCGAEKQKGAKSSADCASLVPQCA
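MLSMR compounds (23 nl, pin-transferred) preincubated 10 min at room temperature with a 500nM (2x) first reagent, then RGS4 at 900nM (2x) plus Transcreener GDP mix added; fluorescence polarization (620/688 nm) read before and after 90 min at 30 °C.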
D3 antag: blocks the human D3 dopamine receptor | P35462 | D3R cells, DiscoveRx beta-arrestin luminescence, antagonist mode; active compounds read low | max response, negative = inhibition, % | 360,000 tested, 2.5% active | AID 652054; in the data active means max response below about -50%; inconclusive means no clear call, values can overlap the other calls; further: on the % scale 0 is the no-effect control and ±100 the full control effect
Target sequence (P35462 whole entry, looked up): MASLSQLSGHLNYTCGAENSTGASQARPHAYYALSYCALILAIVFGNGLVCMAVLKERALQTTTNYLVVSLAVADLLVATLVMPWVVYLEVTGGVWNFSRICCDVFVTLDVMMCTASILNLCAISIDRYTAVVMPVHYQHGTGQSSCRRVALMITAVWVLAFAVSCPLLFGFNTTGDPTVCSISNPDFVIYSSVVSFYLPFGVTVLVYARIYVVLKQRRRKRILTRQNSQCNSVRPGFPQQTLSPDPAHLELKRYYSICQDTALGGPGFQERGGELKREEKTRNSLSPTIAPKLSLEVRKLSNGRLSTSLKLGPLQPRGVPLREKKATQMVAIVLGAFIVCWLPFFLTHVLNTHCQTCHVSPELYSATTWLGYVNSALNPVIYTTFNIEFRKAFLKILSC
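Cells expressing the human receptor were seeded at 1500 cells/well, incubated overnight at 37 degrees C in 5% CO2, then exposed to library compounds with dopamine controls for 90 minutes at 37 degrees C before luminescent detection.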
uPA generation: blocks generation of uPA at the cell surface. cell surface uPA generation assay, qHTS. Potency, µM (series often up to 38.3 µM), inactives show at the top dose activity change, negative = inhibition, most hits filed as inhibitors. 330,000 tested, 0.31% active; active means well fitted inhibition curve with a large enough effect; inconclusive means small, poorly fitted or top-dose-only effect; inactive means no such curve, though single readings can be large or run the other way; tested in mouse RAW 264.7 cells; further: potency means the concentration at half of the fitted maximal effect; on the % scale 0 is the no-effect control and ±100 the full control effect; nearly all actives have a fitted effect of over 55% in size
DRD3 agonist: activates the human D3 dopamine receptor | max activation, % | D3R DiscoveRx beta-arrestin cells, luminescence, 90 min | 410,000 tested, 0.58% active | P35462; in the data active means max activation above about 30%; further: 0% is about no effect
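Agonist mode: compounds and dopamine controls were applied to plated cells for 90 min at 37 degrees C after an overnight attachment at 1500 cells/well. Luminescent read-out followed 30 - 60 minutes at room temperature with DiscoveRx detection reagent.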
The depositor's hits bear a star; ? = inconclusive; . = no result given; [ ] = remark or other dose. Sampled rows, rich in hits. Any-hit rate of the full collection: about 3.1%.

SMILES	RGS4 inhibitor	D3 antag	uPA generation	DRD3 agonist
c1ccc(Cn2c(-c3cncs3)nc3ccccc32)cc1	-23%	-4	-4%	-15
O=C(CCCCCn1c(=O)c2sccc2n(CC(=O)Nc2ccccc2F)c1=O)NCc1ccc2c(c1)OCO2	-22%	.	.	-8
CCOc1ccc(-c2nnc(SCC(=O)NCc3ccc(Cl)cc3)o2)cc1	-5%	.	.	-9
O=C(NCCc1ccccc1)c1ncn[nH]1	21%	-21	.	35*
Cc1ccccc1-n1c(CSC(=N)N)nc2ccccc2c1=O	-11%	-72*	-5%	-4
Cc1cccc(OCc2nn[nH]n2)c1C	33%	-12	0%	68*
CCc1nn(CC(=O)NCCCN2CCc3ccccc3C2)c(=O)c2cc3sccc3n12	-28%	-112*	-18%	-16
CC(=C(CCOC(=O)C(C)C)SSC(CCOC(=O)C(C)C)=C(C)N(C=O)Cc1cnc(C)nc1N)N(C=O)Cc1cnc(C)nc1N	.	.	.	-5
COC(=O)c1ccc(NC(=O)c2cccc(C)c2)cc1	4%	-52*	6%	-2
O=C(Nc1cc(Br)c(O)c(Br)c1)c1cccc(NC(=O)c2ccco2)c1	-8%	13	8%	1
O=C1C=C(c2ccccc2)C(=O)N1Nc1ccccc1	?	?	-20%	4
COc1cc(SC)ccc1C(=O)Nc1ncc(C)s1	3%[56.9 µM]	-3	3.5µM*	3
O=C(/C=C/c1ccco1)Nc1cccc(S(=O)(=O)N2CCOCC2)c1	-20%	5	-12%	-5
COc1ccc(C(CNC(=O)Cc2ccccc2)N2CCCCC2)cc1 (configuration not stated)	1%	-19	.	-34
CNS(=O)(=O)c1cn(CC(=O)N2CCN(c3cccc(Cl)c3)CC2)cc1S(=O)(=O)NC	18%	.	.	-3
Cc1sc(-c2cc3c([nH]c2=O)CC(c2ccccc2)CC3=O)nc1-c1ccc(Cl)cc1 (configuration not stated)	-9%	.	.	-14
COc1ccc(-c2cccc(NS(=O)(=O)c3ccc(C)s3)c2)nn1	-16%	.	.	-1
COc1cccc(-n2c(=O)c3sccc3n(Cc3cc(=O)n4cc(Cl)ccc4n3)c2=O)c1	-1%	.	.	7
CN(C)C(CNC(=O)CCNC(=O)c1ccc(Br)cc1)c1ccco1 (configuration not stated)	-13%	10	-2%	-4
CC(C)=CCC12Oc3cc(O)ccc3C1(O)Oc1cc(O)c([C@H]3C=C(C)CC(c4ccc(O)cc4O)[C@H]3C(=O)c3ccc(O)cc3O)c(O)c1C2=O (some centres not stated)	-5%	-52*	5%	-44
CC1CCN(S(=O)(=O)c2ccc3c(c2)c(=O)c(C(=O)N2CCCCC2)cn3C)CC1	-6%	7	.	35*
COc1cc(OC)c2c(-c3cccc(-c4ccc(OC)c(F)c4)c3)cc(=O)oc2c1	-14%	0	?	-20
CCC(c1nnnn1C1CCCC1)N1CCN(Cc2ccccc2)CC1 (configuration not stated)	7%	-65*	11%	-25
COc1ccccc1NC(=O)c1c(C)cc(C)nc1SCC(=O)Nc1ccc(C)cc1	10%	.	.	1
COC(=O)c1ccccc1-c1ccc(/C=N/NC(=O)c2cc3ccccc3o2)o1	-8%	-10	6%	-9
SMILES	RGS4 inhibitor	D3 antag	uPA generation	DRD3 agonist
NC1[C@H]2CN(c3nc4c(cc3F)c(=O)c(C(=O)O)cn4-c3ccc(F)cc3F)C[C@@H]12 (some centres not stated)	.	.	.	3
COc1ccc(CCNC(=O)Cc2c(C)c3ccc(O)c(C)c3oc2=O)cc1OC	17%	.	.	38*
Cc1cccc(NC(=O)Nc2ccc(Oc3c(F)c(F)c(F)c(F)c3F)cc2)c1	10%	-117*	14%	-3
CCOC(=O)C1=C(Cc2ccc(F)cc2)C(=O)c2ccccc2C1=O	?	-100*	.	-26
CCCN(CCC)S(=O)(=O)c1ccc(Cl)c([N+](=O)[O-])c1	-1%	?	-4%	-15
Fc1ccc(CNCc2ccccc2Cl)cc1	7%	-7	-1%	-15
CCN1CCCC1CNC(=O)c1cc(NC(C)=O)c(N(C)C)cc1OC (configuration not stated)	8%	-88*	0%	-9
COCCn1nnnc1C(c1ccccc1OC)N1CCN(c2ccccc2F)CC1 (configuration not stated)	-1%	0	3%	3
O=C(NCc1ccccc1)c1cccc(N2CCCS2(=O)=O)c1	-12%	.	.	-6
O=C(c1ccco1)c1nc2c(n1O)CCCCC2	-9%	25	0%	13
Cc1nn(CC(=O)NCCCN2CCN(Cc3ccccc3)CC2)c(=O)c2cc(-c3ccccc3)nn12	1%	-66*	-7%	-17
CN(Cc1ccccc1)C(=O)Nc1c(Cl)cccc1Cl	.	-51*	.	-7
CCO[C@@H]1OC(C(=O)N2CCN(Cc3ccc4c(c3)OCO4)CC2)=C[C@H](c2ccc(Br)cc2)[C@H]1CCCO	-16%	-98*	?	-37
Cc1cc(NC(=O)CN2C(=O)/C(=C/c3ccc(C(C)C)cc3)SC2=S)no1	.	115	.	5
O=C(Nc1ccccc1)c1cc2c(-c3ccccc3)nn(-c3ccccc3)c2s1	-8%	.	.	4
Cc1cccc(C(=O)N2CCc3cc(CNC(=O)c4ccc(Br)o4)ccc32)c1	-22%	.	.	-2
CCOCc1c(C(=O)N2CCN(CCOc3ccc(Cl)cc3)CC2)oc2ccccc12	-10%	-10	-2%	108*
COc1ccc(N2CC(C(=O)N/N=C/c3cc([N+](=O)[O-])ccc3O)CC2=O)cc1 (configuration not stated)	-21%	-52*	-1%	-2
CCCCCSc1nnc(-c2ccc(Br)cc2)o1	-15%	.	.	4
COc1ccc(Br)cc1C(C[N+](=O)[O-])c1c(N)n(C)c(=O)n(C)c1=O (configuration not stated)	-25%	0	3.5µM*	-4
O=C(CCCOc1ccccc1)N1CCN(c2ccccc2)CC1	-43%	-53*	5%	-20
CC(C)Nc1ncnc2c1cnn2-c1ccc(Cl)cc1	-3%	10	13µM*	5
CC1CCCN(CCOc2ccc(Br)cc2)C1 (configuration not stated)	0%	-99*	2%	-33
COc1cccc(N2CCN(Cc3ccsc3)CC2)c1	-9%	-71*	-1%	-10
CCOC(=O)C1CCN(Cc2cn[nH]c2-c2ccccc2)CC1	10%	-66*	5%	-8
COC(=O)c1ccccc1NC(=S)N(Cc1ccc2c(c1)OCO2)Cc1cc2ccc(C)cc2[nH]c1=O	-29%	13	-5%	-6

Bioassay records deposited in PubChem by National Center for Advancing Translational Sciences (NCATS).
